# Inconclusive results are not listed. Unmarked numbers belong to inactive results. Activity calls are given as the source filed them. Unless noted, the call rests on the fitted dose curve.
# Target: Vitamin D3 receptor (Homo sapiens) (UniProt P11473)
# Assay: qHTS assay to identify small molecule agonists of the vitamin D receptor (VDR) signaling pathway (AID 743222)
# Details: HEK293T VDR-UAS-bla, beta-lactamase FRET ratio, 16 h; series mostly up to 63.5 µM; activation: at the top concentration
# How it was run: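 Using LiveBLAzer B/G FRET detection, agonism was scored in VDR-bla cells exposed overnight (16 h, 37C) to DMSO-dissolved compounds; substrate incubation was 2 h at room temperature.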
# On the % scale 0 is the no-effect control and ±100 the full control effect.
# Chain of Vitamin D3 receptor (Homo sapiens) (P11473 whole entry, looked up): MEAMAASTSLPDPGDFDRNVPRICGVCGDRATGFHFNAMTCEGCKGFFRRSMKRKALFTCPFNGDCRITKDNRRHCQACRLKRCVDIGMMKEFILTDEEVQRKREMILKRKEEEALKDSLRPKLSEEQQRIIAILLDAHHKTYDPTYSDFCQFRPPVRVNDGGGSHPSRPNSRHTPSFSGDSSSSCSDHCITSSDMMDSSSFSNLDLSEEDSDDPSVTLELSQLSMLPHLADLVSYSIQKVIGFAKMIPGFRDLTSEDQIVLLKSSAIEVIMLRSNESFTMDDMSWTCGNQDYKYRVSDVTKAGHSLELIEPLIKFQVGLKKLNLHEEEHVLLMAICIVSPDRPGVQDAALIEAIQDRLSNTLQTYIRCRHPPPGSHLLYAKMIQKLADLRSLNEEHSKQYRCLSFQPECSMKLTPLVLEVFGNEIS
row,SMILES,activation
1,C[C@]12CC[C@H]3[C@@H](CC=C4C[C@@H](O)CC[C@@]43C)[C@@H]1CC[C@@H]2O,2.21%
2,CCCCC(=O)Cl,0.0575% [at 81.1 µM]
3,CC(C)[N+](=O)[O-],3.65%
4,CC(Cl)(Cl)[N+](=O)[O-],-0.23%
5,C=C(C)CN(CC)c1c([N+](=O)[O-])cc(C(F)(F)F)cc1[N+](=O)[O-],0.366%
6,CN1CCN(C(=O)O[C@H]2c3nccnc3C(=O)N2c2ccc(Cl)cn2)CC1,8.56%
7,CCCCCCBr,-0.859% [at 81.1 µM]
8,NC(=S)C(N)=S,2.25%
9,Cc1ncc2n1-c1ccc(Cl)cc1C(c1ccccc1F)=NC2,3.02%
10,COc1cccc(C(=O)NN(C(=O)c2cc(C)cc(C)c2)C(C)(C)C)c1C,-5.43%
11,O=C1c2ccccc2C(=O)c2ccccc21,3.77% [at 29.5 µM]
12,C[N+](C)=CCl,-1.13%
13,CNC(=O)Oc1ccccc1C1OCCO1,-3.37%
14,O=[N+]([O-])c1cccc2cccnc12,3.84% [at 81.1 µM]
15,Cc1cc(C)nc(Nc2ccccc2)n1,-1.27%
16,OCCBr,0.862%
17,CC(C)(C)NCC(O)c1cc(Cl)c(N)c(Cl)c1 (configuration not stated),-1.96%
18,CC(N)=S,-2.21%
19,O=[N+]([O-])c1ccc2c3c(cccc13)CC2,4.74%
20,CCOP(=O)(OCC)OP(=O)(OCC)OCC,3.15%
21,CCC(=O)C(CCN(C)C)(c1ccccc1)c1ccccc1,-9.3%
22,C[C@@H]1CN(C2CCC(C#N)(c3ccc(F)cc3)CC2)CC[C@]1(C(=O)O)c1ccccc1 (some centres not stated),6.01%
23,N#CC(CCc1ccc(Cl)cc1)(Cn1cncn1)c1ccccc1 (configuration not stated),-11.4%
24,CC1(C(=O)Nc2ccc(O)c(Cl)c2Cl)CCCCC1,1.59%
25,CC1CCC(=O)O1 (configuration not stated),5.21%
26,C=CCC1=C(C)[C@@H](OC(=O)[C@@H]2[C@@H](C=C(C)C)C2(C)C)CC1=O,1.94%
27,CS(=O)(=O)c1cc(C(F)(F)F)ccc1C(=O)c1cnoc1C1CC1,1.59%
28,COc1cc2c(cc1OC)[C@@]13CCN4CC5=CCO[C@H]6CC(=O)N2[C@H]1[C@H]6[C@H]5C[C@H]43,-9.55%
29,NC(=O)O,8.45%

# Target: Vitamin D3 receptor (Homo sapiens) (UniProt P11473)
# Assay: qHTS assay to identify small molecule antagonists of the vitamin D receptor (VDR) signaling pathway (AID 743223; active means well fitted inhibition curve with a large enough effect in the signal ratio in the repeat runs, not every such curve was filed as active; the % refers to the signal ratio)
# Details: VDR-UAS-bla HEK293T, beta-lactamase FRET ratio, 16 h; series mostly up to 61 µM; activity change, negative = inhibition: at the top concentration
# How it was run: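 Reporter line VDR-bla; stimulus 1alpha,25-(OH)2 vitamin D3, 3 nM final; compound co-addition, 16 h 37C/5% CO2; LiveBLAzer B/G substrate 2 h RT; fluorescence intensity.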
row,SMILES,"activity change, negative = inhibition"
1,C[C@]12CC[C@H]3[C@@H](CC=C4C[C@@H](O)CC[C@@]43C)[C@@H]1CC[C@@H]2O,-10.7%
2,CC(C)[N+](=O)[O-],11.8%
3,CC(Cl)(Cl)[N+](=O)[O-],17.5%
4,CN1CCN(C(=O)O[C@H]2c3nccnc3C(=O)N2c2ccc(Cl)cn2)CC1,-19.2%
5,CCCCCCBr,1.14% [at 78.8 µM]
6,Cc1ncc2n1-c1ccc(Cl)cc1C(c1ccccc1F)=NC2,4.92%
7,COc1cccc(C(=O)NN(C(=O)c2cc(C)cc(C)c2)C(C)(C)C)c1C,-12.7%
8,O=C1c2ccccc2C(=O)c2ccccc21,1.09% [at 28.5 µM]
9,C[N+](C)=CCl,5.72%
10,COc1cc(OC)nc(Oc2cccc(Oc3nc(OC)cc(OC)n3)c2C(=O)O)n1,10.8%
11,CNC(=O)Oc1ccccc1C1OCCO1,-8.97%
12,O=[N+]([O-])c1cccc2cccnc12,18% [at 78.8 µM]
13,Cc1cc(C)nc(Nc2ccccc2)n1,25.9%
14,OCCBr,23%
15,CC(C)(C)NCC(O)c1cc(Cl)c(N)c(Cl)c1 (configuration not stated),-3.19%
16,CC(N)=S,-26.8%
17,O=[N+]([O-])c1ccc2c3c(cccc13)CC2,0.59%
18,CCC(=O)C(CCN(C)C)(c1ccccc1)c1ccccc1,-1.17%
19,C[C@@H]1CN(C2CCC(C#N)(c3ccc(F)cc3)CC2)CC[C@]1(C(=O)O)c1ccccc1 (some centres not stated),-1.14%
20,N#CC(CCc1ccc(Cl)cc1)(Cn1cncn1)c1ccccc1 (configuration not stated),-16.6%
21,ClC(Cl)C(Cl)Cl,3.64% [at 78.8 µM]
22,CC1CCC(=O)O1 (configuration not stated),0.474%
23,CS(=O)(=O)c1cc(C(F)(F)F)ccc1C(=O)c1cnoc1C1CC1,7.22%
24,COc1cc2c(cc1OC)[C@@]13CCN4CC5=CCO[C@H]6CC(=O)N2[C@H]1[C@H]6[C@H]5C[C@H]43,14.2%
25,NC(=O)O,5.98%

# Tested on: not listed separately
# Assay: qHTS assay to identify small molecule agonists of the vitamin D receptor (VDR) signaling pathway - cell viability counter screen (AID 743224; active means well fitted cell-killing curve with a large enough effect in the repeat runs; further: nearly all actives have a fitted effect of over 50% in size; further: potency means the concentration at half of the fitted maximal effect)
# Details: VDR-bla HEK293T viability, CellTiter-Glo luminescence, 16 h; series mostly up to 62.6 µM; activity change, negative = cytotoxicity: at the top concentration
# How it was run: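 Counter screen for cytotoxicity: VDR-bla cells at 2,000 cells/well, 16 h compound exposure, then CellTiter-Glo luminescence after the beta-lactamase measurement.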
SMILES,"activity change, negative = cytotoxicity",Potency
ClCCCN1CCN(c2cccc(Cl)c2)CC1,11.5%,
C[C@]12CC[C@H]3[C@@H](CC=C4C[C@@H](O)CC[C@@]43C)[C@@H]1CC[C@@H]2O,-0.367%,
CCCCC(=O)Cl,1.16% [at 81.1 µM],
CCCCCCI,11.9%,
CC(C)[N+](=O)[O-],-0.8%,
OC(c1ccccc1)(c1ccccc1)C1CCNCC1,-15.5%,
CC(Cl)(Cl)[N+](=O)[O-],6.81%,
CN1CCN(C(=O)O[C@H]2c3nccnc3C(=O)N2c2ccc(Cl)cn2)CC1,13.5%,
CCCCCCBr,-12.1% [at 81.1 µM],
COc1cccc(C(=O)NN(C(=O)c2cc(C)cc(C)c2)C(C)(C)C)c1C,-8.43%,
O=C1c2ccccc2C(=O)c2ccccc21,-1.06% [at 29.1 µM],
Cc1ncc(CNC(=O)N(CCCl)N=O)c(N)n1,10.8%,
C[N+](C)=CCl,-18.1%,
O=[N+]([O-])c1cccc2cccnc12,3.33% [at 81.1 µM],
Cc1cc(C)nc(Nc2ccccc2)n1,18.1%,
O=C(Nc1ccccc1)c1ccccc1I,-20.3%,
CC(C)(C)NCC(O)c1cc(Cl)c(N)c(Cl)c1 (configuration not stated),-0.419%,
CC(N)=S,-10.8%,
O=[N+]([O-])c1ccc2c3c(cccc13)CC2,11.9%,
CCOP(=O)(OCC)OP(=O)(OCC)OCC,7.58%,
CCC(=O)C(CCN(C)C)(c1ccccc1)c1ccccc1,-8.59%,
C[C@@H]1CN(C2CCC(C#N)(c3ccc(F)cc3)CC2)CC[C@]1(C(=O)O)c1ccccc1 (some centres not stated),-3.07%,
N#CC(CCc1ccc(Cl)cc1)(Cn1cncn1)c1ccccc1 (configuration not stated),-16.8%,
ClC(Cl)C(Cl)Cl,13.7% [at 81.1 µM],
C=CCC1=C(C)[C@@H](OC(=O)[C@@H]2[C@@H](C=C(C)C)C2(C)C)CC1=O,,38.9 µM (active)
CS(=O)(=O)c1cc(C(F)(F)F)ccc1C(=O)c1cnoc1C1CC1,-14.2%,
COc1cc2c(cc1OC)[C@@]13CCN4CC5=CCO[C@H]6CC(=O)N2[C@H]1[C@H]6[C@H]5C[C@H]43,-5.32%,
CNC(=O)Oc1ccc(N(C)C)c(C)c1,-5.59%,

# — PubChem BioAssay (Tox21)
